Shown are actives, neighbours in structure and some others; about 3.9% of the full set was active somewhere.
HepG2 viability – kills HepG2 cells in TGF-b inhibitor counter-screen | AID 588856 | Potency, µM (doses to about 46.1 µM), for the others: top-dose activity change, negative = cytotoxicity, usual class: cytotoxic | HepG2 CAGA-GFP viability, ATP luminescence, 18 h | hit rate 0.76% among 410,000
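CellTiter-Glo luminescence gave cytotoxicity after 18 hours at 37 degrees C. The cells were HepG2 CAGA-GFP in 1% FBS DMEM, stimulated with 500 pg/mL TGF-beta after compound addition. %Activity was normalised to no-cell wells (complete cell-killing) and DMSO (no toxicity), and curves were fitted and classified.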
TGFb inhibitor – blocks TGF-b signaling; HepG2 CAGA-GFP TGF-b/SMAD3 reporter, GFP fluorescence, 18 h; TGF-beta stimulated, 500 pg/mL final; Potency, µM (top dose mostly 46.1 µM), inactives show at the highest dose activity, negative = inhibition, usual class: inhibitors; hit rate 1.2% among 410,000; further: on the % scale 0 is the no-effect control and ±100 the full control effect; nearly all actives have a fitted effect of over 65% in size
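Inhibition of TGF-beta-driven CAGA-GFP reporter expression in HEPG2 cells is measured by cellular GFP fluorescence after 18 h stimulation with 500 pg/mL recombinant TGF-beta in 1% FBS medium at 37 degrees C.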
ATXN2 expr inh – ATXN2 expression inhibition; HEK-293 ATXN2-luciferase reporter, luminescence, 24 h; Potency, µM (highest dose often 57 µM), inactives show at the highest dose activity change, negative = inhibition, hits mostly inhibitors; hit rate 0.72% among 360,000; further: on the % scale 0 is the no-effect control and ±100 the full control effect; nearly all actives have a fitted effect of over 55% in size
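ATXN2-luciferase reporter cells (luciferase flanked by upstream and downstream ATXN2 gene portions) were treated 24 h at 37 °C with compounds at up to 57 uM. SteadyGlo luminescence gave expression; GF-AFC fluorescence gave viability.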
HT1080 IDH1KD tx – HT-1080 IDH1 knockdown cell toxicity (counter line); HT-1080 IDH1 knockdown viability, ATP luminescence, 48 h; Potency, µM (top dose mostly 46.1 µM), without a hit: at the highest dose activity, negative = toxicity, actives largely listed as cytotoxic; hit rate 2% among 360,000;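 further: 0% = DMSO wells and -100% = cell-free medium wells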
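IDH1KD HT-1080 cells, 750/well, RPMI + 5% FBS; compound pinned after 2 h settling; 48 h, 37 °C; CellTiter-Glo luminescence; % activity normalised to DMSO and no-cell wells; curves fitted, classed by r2 and efficacy.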
S2 tox – reduces viability in counter-screen for ATXN expression inhibitors; S2 cells (HEK-293 line with an ATXN2-luciferase reporter) viability, CellTiter-Fluor protease fluorescence, 24 h; AID 651635; Potency, µM (top dose mostly 56.7 µM), most hits filed as cytotoxic; hit rate 0.49% among 400,000; further: nearly all actives have a fitted effect of over 40% in size
HT1080NT lethal – kills 2HG-producing HT-1080-NT fibrosarcoma cells; Potency, µM (series often up to 46.1 µM), without a hit: at the highest dose activity, negative = less viability, most hits filed as cytotoxic; hit rate 1.6% among 360,000; HT-1080-NT fibrosarcoma viability, CellTiter-Glo ATP luminescence, 48 h; AID 686970;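 further: NT is the 2HG producing partner of a matched IDH1 knockdown line; 0% = DMSO-treated cells and -100% = media-only wells without cells; nearly all actives have a fitted effect of over 55% in size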
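750 cells/well, RPMI + 5% FBS; 2 h settle, compound pin-transfer, 48 h at 37 degrees C. CellTiter-Glo 10 min RT, luminescence. Normalized to DMSO and media-only wells.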
* = called active by the depositor; i = inactive; ? = inconclusive; . = no result given; [ ] = remark or other dose. The call rests on the fitted dose curve; in most records, active means well fitted curve in the direction sought with a large enough effect; inconclusive means small, poorly fitted or top-dose-only effect, or another doubt; inactive means no such curve, though single readings can be large; an effect the other way counts as inactive or inconclusive. Potency means the concentration at half of the fitted maximal effect.

SMILES | HepG2 viability | TGFb inhibitor | ATXN2 expr inh | HT1080 IDH1KD tx | S2 tox | HT1080NT lethal
O=c1sc(/C=N/Nc2ccccc2)c(Cl)n1Cc1ccccc1 | 1% | -16% | 6%[11.3 µM] | 13µM* | i | 15µM*
COc1cc(Nc2nc3ccccc3nc2NS(=O)(=O)c2ccc(NC(=O)c3ccc(C)c(OC)c3)cc2)cc(OC)c1 | . | . | 6% | . | . | .
CCc1ccccc1NC(=O)C(=O)c1cc(C)n(-c2ccccc2F)c1C | -25% | -17% | 85% | . | i | .
COc1cccc(CNc2nc3cc(-c4cccc(Cl)c4)sc3c(=O)n2C)c1OC | -22% | ? | 0% | -7% | i | -4%
O=C(Nc1nnc(-c2cccs2)o1)c1cccc(C(F)(F)F)c1 | -18% | ? | 16µM* | ? | ? | ?
O=C(NC1CCCCC1)C(c1ccccc1F)n1c(=O)c(-c2cc3ccccc3[nH]2)nc2ccccc21 (configuration not stated) | . | . | . | ? | . | -24%
CCCc1ccc2oc(C(=O)NCCN3CCCC(C(N)=O)C3)c(C)c2c1 (configuration not stated) | -46% | -11% | . | -16% | i | -19%
Cc1ccc(CNc2nc(NC(C)C)nc3ccsc23)c(C)c1 | -57% | ? | ? | ? | ? | ?
CCOc1ccc(-n2c(-c3ccccc3)c[n+]3c2CCC3)cc1 | -21% | ? | -30%[11.3 µM] | 8.2µM* | ? | ?
O=C(N/N=C/c1c(O)ccc2ccccc12)c1ccc(Br)o1 | -58% | 0% | 2.8µM* | 5.8µM* | . | ?
COc1ccc(NS(=O)(=O)c2cc(OC)ccc2NC(=O)c2cc(C)oc2C)cc1 | -16% | -1% | -20% | 5.8µM* | ? | 5.8µM*
COc1cc(Cl)cc2c1Sc1ccccc1/C2=C/CCN(C)C | -39% | -21% | -5% | ? | i | ?
O=C(NCCCN1CCN(c2ccccc2F)CC1)c1nnc(Cc2ccc(Cl)cc2Cl)o1 | -62% | 11µM* | . | . | . | .
CCN(CC)c1ccc(NC(=O)c2cc(Cl)ccc2OC)cc1 | -9% | 3% | 17% | 21µM* | i | ?
Cc1c(C(=O)NC(C)(C)C)sc2ncnc(NCCN(C)C)c12 | . | . | . | . | i | .
CN(C)CCNC(=O)c1ccc(-n2c(-c3ccccc3)cc3c2CCCC3)cc1 | 18µM* | ? | . | . | . | .
CCCCN(CCCC)Cc1ccc(C(=O)NNC(=O)Nc2ccccc2)o1 | -10% | -26% | . | -1% | i | -2%
O=C(Nc1cccc(Br)c1)c1ccc(Cl)c(S(=O)(=O)N2CCOCC2)c1 | -31% | ? | ? | 8%[9.24 µM] | i | 7.1µM*
Cc1cc(C)c2oc(-c3ccc(C)c(NC(=O)/C=C/c4ccco4)c3)nc2c1 | -37% | ? | 15% | . | i | .
O=c1[nH]c2ccccc2nc1/C=C/c1ccc(F)cc1 | -40% | 1% | 60% | -12% | i | -10%
COc1cccc(NC(=O)CSc2ncc(S(=O)(=O)c3ccc(C)c(C)c3)c(=O)[nH]2)c1 | -2% | 2% | 0% | . | i | .
COc1ccc(C2=Nn3c(nnc3-c3ccccc3OC)SC2)cc1OC1CCOC1 (configuration not stated) | -18% | 2.8µM* | -14% | . | ? | .
CC(=O)Nc1ccc([C@H](C)C(=O)Nc2ncc(C(C)C)s2)cc1 | . | . | 0.34µM* | . | . | .
CCOC(=O)C1=C(O)c2ccccc2C(=O)/C1=C\c1ccc(CC)cc1 | -53% | -6% | ? | 8.9µM* | ? | 11µM*
COC1=C(c2ccccc2)C(=O)c2ccccc2C1=O | 22µM* | 11µM* | ? | 26µM* | . | -13%
SMILES | HepG2 viability | TGFb inhibitor | ATXN2 expr inh | HT1080 IDH1KD tx | S2 tox | HT1080NT lethal
S=C(c1cn(CCOc2ccccc2)c2ccccc12)N1CCCC1 | -20% | ? | -18% | ? | i | ?
CC(C)N(CCCNC(=O)Nc1ccc(C(C)(C)C)cc1)C[C@H]1O[C@@H](n2cc(Br)c3c(N)ncnc32)[C@H](O)[C@H]1O | . | . | 22µM* | . | . | .
O=S(=O)(Nc1nc2ccccc2nc1Cl)c1ccc(Cl)cc1 | -43% | 13µM* | -16% | -10% | . | -17%
COc1cc(-c2noc(C)c2/C=C/c2ccc(OC(C)=O)cc2)cc(OC)c1OC | -1% | ? | -6% | 0.52µM* | ? | 0.37µM*
CC(=O)Nc1cn(-c2ccccc2)nc1-c1ccccc1 | -9% | -2% | -19%[11.3 µM] | 6% | i | 20%
Cc1cnc(-n2ncc(C(=O)N(C)CC3COCCO3)c2C2CC2)nc1-c1cccs1 (configuration not stated) | . | . | . | . | i | .
CC(=O)c1ccc(N2CCC(c3cc(-c4ccc(Cl)cc4Cl)n[nH]3)CC2)c([N+](=O)[O-])c1 | -29% | ? | ? | ? | ? | 14µM*
CCC1CN(CC(=O)NC(c2ccccn2)C(F)(F)F)Cc2cc(OC)ccc2O1 (configuration not stated) | . | . | . | . | i | .
COc1ccc2c(c1)NC(c1cccnc1)=NC(c1ccc(F)cc1)=N2 | 1% | 10% | 12% | . | i | .
CC(C)C(=O)NNc1ccccc1 | -20% | 4% | -1% | -8% | i | ?
COc1cc(C(=O)OCc2cc(=O)n3ccsc3n2)cc(OC)c1OC | -12% | -17% | -3% | . | i | .
CC(C)(C)c1ccc(-c2noc(CCC(N)=O)n2)cc1 | -10% | -12% | 0.32µM* | 9% | i | 0%
C=CC[C@@H](CC(=O)N(CCO)Cc1ccccc1)C(=O)N[C@H](COC(=O)[C@@H](CC=C)CC(=O)OC(C)(C)C)C(C)(C)C | -15% | -30% | ? | -18% | 28µM* | -4%
O=S1(=O)N[C@H](Cc2ccccc2)COc2cc(N3CCC[C@H]3CO)ccc21 | . | . | 29% | -1% | i | -3%
O=C1Nc2ccccc2/C1=C\C(=O)c1ccccc1 | -77% | ? | ? | ? | ? | 18µM*
C=CC1=C(C(=O)O)N2C(=O)[C@@H](NC(=O)/C(=N/OCC(=O)O)c3csc(N)n3)[C@H]2SC1 (stereo in doubt) | . | . | . | . | i | .
O=C(CSc1cccc[n+]1[O-])c1cc2ccccc2o1 | -42% | ? | 64% | 16µM* | i | 7.3µM*
Cc1noc(/C=C/c2ccco2)c1S(=O)(=O)N1CCC(C(=O)Nc2ccc(F)c(Cl)c2)CC1 | -10% | 2.5µM* | . | . | . | .

Source: PubChem BioAssay (National Center for Advancing Translational Sciences (NCATS))
